This is an account of results in PubChem BioAssay (NCATS).

Where “and” joins values, the source holds several entries; their conditions need not be identical. Equal entries are not always repeated. Results filed as inconclusive are left out. Some compounds were tested as several samples or in several runs, with calls that do not always agree. Calls of active or inactive are those of the source. Unless noted, the call rests on the fitted dose curve; in most records, active means well fitted curve in the direction sought with a large enough effect; inconclusive means small, poorly fitted or top-dose-only effect, or another doubt; inactive means no such curve, though single readings can be large; an effect the other way counts as inactive or inconclusive. Residues, ends and D or L forms follow the SMILES beside them. *: point of attachment. Cbz = O=C(OCc1ccccc1)*

Test [1] deals with 3',5'-cyclic-AMP phosphodiesterase 4B (Homo sapiens) (UniProt Q07343). The test can be described thus: qHTS Assay for Inhibitors of PDE-IV (AID 607; active means well fitted activation curve with a large enough effect in the main read-out, with a control signal flat, not every such curve was filed as active; further: potency means the concentration at half of the fitted maximal effect). In short, it runs like this:
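Cell-based read-out of cAMP via a modified cyclic nucleotide-gated channel and membrane potential dye (535/590 nm) in HEK293 cells expressing PDE4 endogenously. Compounds tested up to 22.9 uM final; 100 uM RO 20-1724 reference.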

The target in test [2] is Guanine nucleotide-binding protein G(i) subunit alpha-1 (Homo sapiens) (UniProt P63096). The test can be described thus: qHTS Assay for Inhibitors of RGS12 GoLoco Motif Activity (Green Fluorophore) (AID 879). Further: potency means the concentration at half of the fitted maximal effect. In short, it runs like this: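 A drop in FITC polarization marked displacement of the FITC-tagged RGS12 GoLoco peptide (10 nM) from Gαi1 (50 nM). Compounds were incubated 10 min at room temperature in Tris pH 7.5 buffer containing 150 mM NaCl, 0.1 mM GDP and 0.05% NP40; unlabeled peptide titration served as control.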

For test [3], the target named is Cytochrome P450 3A4 (Homo sapiens) (UniProt P08684). The test can be described thus: qHTS Assay for Activators of Cytochrome P450 3A4 (AID 885). Further: nearly all actives have a fitted effect of over 65% in size. The essentials:
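Luminescent readout of luciferin formed from 25 uM Luciferin-PPXE (KM level) by 20 nM CYP3A4 in 200 mM KPO4, with 60 min NADPH-driven reaction at room temperature after 10 min compound exposure. Ketoconazole (57 uM) defined 100% inhibition.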
(qHTS replaces the single test concentration by a dilution series.)

Test [4] has the same target. As to the kind of experiment: qHTS Assay for Inhibitors and Substrates of Cytochrome P450 3A4 (AID 884). Further: nearly all actives have a fitted effect of over 50% in size. Further: potency means the concentration at half of the fitted maximal effect. In short, it runs like this:
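Luminescent readout of luciferin produced by CYP3A4 (20 nM) dealkylation of Luciferin-PPXE, 25 uM (its KM). NADPH-driven reaction ran 60 min at RT after 10 min compound preincubation; data scaled to 57 uM ketoconazole as 100% inhibition.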

Test [5] deals with Cytochrome P450 2D6 (Homo sapiens) (UniProt P10635). The test can be described thus: qHTS Assay for Inhibitors and Substrates of Cytochrome P450 2D6 (AID 891). Further: nearly all actives have a fitted effect of over 60% in size. Further: potency means the concentration at half of the fitted maximal effect. In short, it runs like this:
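Luminescent read-out of luciferin formed by 5 nM human CYP2D6 demethylating 30 uM Luciferin-ME EGE (Km level) over 60 min at room temperature after NADPH regeneration addition. Data normalized to full inhibition by 1.43 uM quinidine.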

Test [6] has as its target Cytochrome P450 2C9 (Homo sapiens) (UniProt P11712). As to the kind of experiment: qHTS Assay for Inhibitors and Substrates of Cytochrome P450 2C9 (AID 883). Further: nearly all actives have a fitted effect of over 60% in size. Further: potency means the concentration at half of the fitted maximal effect. The essentials:
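Human CYP2C9 (10nM) hydroxylated Luciferin-H (100uM, at its KM) to luciferin in 25mM KPO4. Compound was preincubated 10 min at 37C, then NADPH regeneration started a 60 min reaction at 37C. Luminescence was read after detection reagent, normalized to 57uM sulphaphenazole.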

Sequence of Cytochrome P450 2C9 (Homo sapiens) (P11712 whole entry, looked up): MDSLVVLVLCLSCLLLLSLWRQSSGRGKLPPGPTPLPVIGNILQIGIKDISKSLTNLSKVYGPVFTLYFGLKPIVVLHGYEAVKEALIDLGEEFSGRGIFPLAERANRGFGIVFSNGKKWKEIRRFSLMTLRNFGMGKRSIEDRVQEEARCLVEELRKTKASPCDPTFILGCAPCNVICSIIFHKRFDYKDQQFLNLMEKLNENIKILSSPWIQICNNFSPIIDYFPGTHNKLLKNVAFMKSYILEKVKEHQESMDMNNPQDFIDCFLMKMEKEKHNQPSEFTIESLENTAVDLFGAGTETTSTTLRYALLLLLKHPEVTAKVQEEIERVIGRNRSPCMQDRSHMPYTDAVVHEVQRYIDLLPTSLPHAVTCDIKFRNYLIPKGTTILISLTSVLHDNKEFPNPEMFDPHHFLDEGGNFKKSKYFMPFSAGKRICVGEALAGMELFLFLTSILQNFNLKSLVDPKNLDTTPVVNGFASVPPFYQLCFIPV
Sequence of 3',5'-cyclic-AMP phosphodiesterase 4B (Homo sapiens) (Q07343 whole entry, looked up): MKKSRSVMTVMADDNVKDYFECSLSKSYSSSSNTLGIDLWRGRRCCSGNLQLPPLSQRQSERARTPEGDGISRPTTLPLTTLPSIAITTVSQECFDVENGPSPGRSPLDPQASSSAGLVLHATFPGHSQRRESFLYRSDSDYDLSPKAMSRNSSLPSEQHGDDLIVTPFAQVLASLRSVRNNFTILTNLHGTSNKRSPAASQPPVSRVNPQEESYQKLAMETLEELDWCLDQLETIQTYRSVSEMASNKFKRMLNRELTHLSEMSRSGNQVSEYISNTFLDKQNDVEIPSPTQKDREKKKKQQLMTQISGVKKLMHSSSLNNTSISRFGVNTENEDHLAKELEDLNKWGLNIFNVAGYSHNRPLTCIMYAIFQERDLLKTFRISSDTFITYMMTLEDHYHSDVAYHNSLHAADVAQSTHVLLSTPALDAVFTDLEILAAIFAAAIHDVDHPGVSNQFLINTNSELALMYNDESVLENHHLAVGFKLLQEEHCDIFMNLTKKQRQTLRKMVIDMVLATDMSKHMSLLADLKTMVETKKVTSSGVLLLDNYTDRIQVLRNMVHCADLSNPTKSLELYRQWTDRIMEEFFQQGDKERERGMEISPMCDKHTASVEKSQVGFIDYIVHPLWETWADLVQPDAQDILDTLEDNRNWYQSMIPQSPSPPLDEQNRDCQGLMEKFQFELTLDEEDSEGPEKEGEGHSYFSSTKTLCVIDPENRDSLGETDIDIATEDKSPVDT
Sequence of Cytochrome P450 3A4 (Homo sapiens) (P08684 whole entry, looked up): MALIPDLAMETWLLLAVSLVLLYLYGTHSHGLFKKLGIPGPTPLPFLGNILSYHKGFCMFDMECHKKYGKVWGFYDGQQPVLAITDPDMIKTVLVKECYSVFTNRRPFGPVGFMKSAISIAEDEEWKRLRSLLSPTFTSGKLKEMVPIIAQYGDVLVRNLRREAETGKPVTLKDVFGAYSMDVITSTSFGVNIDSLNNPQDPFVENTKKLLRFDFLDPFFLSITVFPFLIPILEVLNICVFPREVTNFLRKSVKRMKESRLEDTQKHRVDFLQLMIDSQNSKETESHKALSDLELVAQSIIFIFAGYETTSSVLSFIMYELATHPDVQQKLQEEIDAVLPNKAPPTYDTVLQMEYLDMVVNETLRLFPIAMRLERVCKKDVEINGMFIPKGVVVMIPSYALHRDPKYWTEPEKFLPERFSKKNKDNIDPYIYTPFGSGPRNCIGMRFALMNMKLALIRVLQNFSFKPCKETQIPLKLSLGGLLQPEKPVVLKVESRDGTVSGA
Sequence of Cytochrome P450 2D6 (Homo sapiens) (P10635 whole entry, looked up): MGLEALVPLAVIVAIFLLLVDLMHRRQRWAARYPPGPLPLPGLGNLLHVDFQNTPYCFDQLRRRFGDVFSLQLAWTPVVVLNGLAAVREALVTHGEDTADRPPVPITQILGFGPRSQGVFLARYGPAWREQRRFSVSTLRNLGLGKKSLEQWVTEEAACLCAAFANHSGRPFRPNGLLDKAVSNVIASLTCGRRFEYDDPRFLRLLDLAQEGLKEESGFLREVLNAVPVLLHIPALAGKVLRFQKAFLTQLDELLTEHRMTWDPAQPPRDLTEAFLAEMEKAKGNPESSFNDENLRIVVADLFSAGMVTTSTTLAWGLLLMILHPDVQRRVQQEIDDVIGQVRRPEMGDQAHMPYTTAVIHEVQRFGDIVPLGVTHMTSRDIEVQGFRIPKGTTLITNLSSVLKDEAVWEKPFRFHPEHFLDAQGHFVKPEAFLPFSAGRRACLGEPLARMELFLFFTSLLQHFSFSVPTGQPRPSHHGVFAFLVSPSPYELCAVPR
Sequence of Guanine nucleotide-binding protein G(i) subunit alpha-1 (Homo sapiens) (P63096 whole entry, looked up): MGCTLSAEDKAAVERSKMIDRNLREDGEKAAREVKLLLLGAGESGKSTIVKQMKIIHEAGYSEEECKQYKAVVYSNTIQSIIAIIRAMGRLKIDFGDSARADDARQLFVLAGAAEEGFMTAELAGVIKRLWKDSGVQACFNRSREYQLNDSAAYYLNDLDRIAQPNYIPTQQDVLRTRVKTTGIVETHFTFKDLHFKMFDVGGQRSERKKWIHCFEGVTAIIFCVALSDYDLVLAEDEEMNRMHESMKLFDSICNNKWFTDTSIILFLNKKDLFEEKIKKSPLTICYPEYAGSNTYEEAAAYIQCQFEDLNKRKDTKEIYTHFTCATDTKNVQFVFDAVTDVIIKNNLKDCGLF

With `N[C@H](C(=O)O)[C@H](O)C(=O)O`, the Potency entry in test [1], in test [2] and in test [3] was “inactive” throughout.
`CC(C)(CO)Cc1cc(C(C)(C)C)c(O)c(C(C)(C)C)c1`: the Potency result in test [1], in test [2], in test [3] and in test [5] was “inactive” each time. Also, in test [4], the Potency was 2.51 µM (active).
As to `O=[N+]([O-])c1cccc2cn[nH]c12`, the Potency result in test [1], in test [2], in test [6] and in test [5] was “inactive” each time.
Take `Nc1ccc2c3c(cccc13)C(=O)NC2=O`: the Potency result in test [1], in test [6] and in test [3] was “inactive” throughout. The Potency in test [2] was 0.794 µM (active).
For the compound `NC/C=C\C(=O)O`, the Potency entry in test [1], in test [6], in test [4] and in test [5] was “inactive” in each case.
In the case of `CCc1ccc2c(-c3cccc(Cl)c3)nc(=O)n(CC)c2n1`, the Potency in test [1] is 0.012 µM (active). In test [3], the Potency entry is “inactive”.
As to `O=C(N[C@@H](Cc1ccccc1)C(=O)CCl)OCc1ccccc1`, the Potency result in test [1] and in test [3] was “inactive” throughout.
In the case of `O=C(c1ccc2c(c1)OCCO2)N1CCCCC1`, the Potency entry in test [1], in test [6] and in test [5] was “inactive” in each case.
Take `O=C(O)c1ccccc1Nc1cccc(OCc2ccc3ccccc3n2)c1`: the Potency entry in test [1] and in test [3] was “inactive” throughout. Further, the Potency in test [6] is 31.6 µM (active); in test [4], 1.58 µM (active); in test [5], “inactive and 7.94 µM (active)”.
`Cc1nc(N=Nc2ccc(C(=O)O)cc2)c(COP(=O)(O)O)c(C=O)c1O`: the Potency result in test [1], in test [6] and in test [3] was “inactive” throughout.
Regarding `NC[C@@H]1O[C@H](c2ccccc2)Cc2c1ccc(O)c2O`, the Potency result in test [1] and in test [3] was “inactive” each time. The Potency in test [6] is 6.31 µM (active).
Consider `C=C1C(=O)O[C@@H]2[C@H]3O[C@]3(C)CCC=C(C)CC[C@@H]12`, for which the Potency result in test [1], in test [6], in test [3] and in test [5] was “inactive” each time.
On to `NC(=O)CNCCC(c1ccccc1)c1ccccc1`, for which the Potency entry in test [1], in test [2] and in test [3] was “inactive” each time.
With `CCN(CC)CCOC(=O)c1cc(Cl)c(N)cc1OC`, the Potency entry in test [1], in test [6], in test [4] and in test [3] was “inactive” each time.
On to `COc1ccc(NC(=O)c2ccc(-c3ccc(-c4noc(C)n4)cc3C)cc2)cc1N1CCN(C)CC1`, for which the Potency result in test [1] and in test [4] was “inactive” throughout. Further, in test [6], the Potency was 7.94 µM (active).
Regarding `Cc1cccc(C(=O)NCN2CCN(c3ccccc3C#N)CC2)c1`, the Potency entry in test [1], in test [2] and in test [3] was “inactive” in each case.
Regarding `Fc1ccc(CN(C2=NCCN2)c2c(Cl)cccc2Cl)cc1`, the Potency entry in test [1] and in test [2] was “inactive” each time. Besides, the Potency in test [5] was 1.26 µM (active).
As for `C[C@](Cc1ccc(O)c(O)c1)(NN)C(=O)O`, the Potency result in test [1], in test [6] and in test [5] was “inactive” throughout.
As for `CN(C)S(=O)(=O)c1ccc2c(c1)/C(=C/c1cc3c([nH]1)CCCC3)C(=O)N2`, the Potency entry in test [1] and in test [3] was “inactive” in each case. In addition, in test [4], the Potency was 5.01 µM (active).
`COc1ccccc1N1CCN(CCCCN2C(=O)c3ccccc3C2=O)CC1`: the Potency entry in test [1] and in test [3] was “inactive” in each case.
With `CCCCOC(=O)NS(=O)(=O)c1sc(CC(C)C)cc1-c1ccc(Cn2c(CC)nc3c(C)cc(C)nc32)cc1`, the Potency result in test [1] and in test [3] was “inactive” throughout. Also, the Potency in test [4] is 3.16 µM (active).
Consider `COc1ccc2c(c1)c(CC(=O)O)c(C)n2Cc1ccc(Cl)cc1`, for which the Potency result in test [1] and in test [3] was “inactive” throughout.
`O=C(O)C1=CCNCC1`: the Potency entry in test [1] and in test [4] was “inactive” each time.
As for `CC(=O)NCCc1c[nH]c2ccc(O)cc12`, the Potency entry in test [1], in test [2] and in test [3] was “inactive” in each case.
Take `O=c1[nH]c(=S)[nH]c(-c2ccccc2)c1Cc1c(O)ccc2ccccc12`: the Potency entry in test [1] is “inactive”. In addition, in test [3], the activity change, positive = activation is -42.7% [at 11.4 µM] (inactive).
Turning to `Cc1nc2c(OCc3ccccc3)cccn2c1CC#N`, the Potency result in test [1] and in test [3] was “inactive” each time.
For the compound `Oc1cc(O)c2c(c1)O[C@H](c1ccc(O)c(O)c1)[C@@H](O)C2`, the Potency result in test [1], in test [6], in test [4] and in test [5] was “inactive” throughout.
For `NC(N)=NC(N)=Nc1cccc(Cl)c1`, the Potency entry in test [1], in test [6], in test [4] and in test [3] was “inactive” in each case.
For the compound `COc1cc(/C=C(\C#N)C(=O)c2ccc(O)c(O)c2)cc(I)c1O`, the Potency entry in test [1] and in test [3] was “inactive” in each case. Further, in test [6], the Potency is 0.501 µM (active).
Consider `O=c1onc2n1-c1cc(Br)ccc1OC2`, for which the Potency result in test [1] and in test [3] was “inactive” in each case.
`CC(C)[C@H](NC(=O)OCc1ccccc1)C(=O)N[C@H](C=O)Cc1ccccc1` (Cbz-Val-Phe-aldehyde): the Potency entry in test [1] and in test [3] was “inactive” throughout. The Potency in test [4] is 6.31 µM (active).
For the compound `Nc1ncnc2c1ncn2C1CCCC1`, the Potency entry in test [1] and in test [3] was “inactive” each time.
`CNC(=O)c1cc2c(cn1)[nH]c1ccccc12`: the Potency entry in test [1], in test [6], in test [3] and in test [5] was “inactive” in each case.
In the case of `O=C(O)c1cccnc1C(=O)O`, the Potency result in test [1], in test [6], in test [4] and in test [5] was “inactive” each time.
Consider `NC1(C(=O)O)CCCCC1`, for which the Potency result in test [1], in test [2] and in test [5] was “inactive” each time.
Turning to `COc1ccccc1N1CCN(CCCCNC(=O)c2ccc3ccccc3c2)CC1`, the Potency result in test [1], in test [2] and in test [3] was “inactive” throughout. Further, the Potency in test [5] was 3.16 µM (active) and 3.98 µM (active).
In the case of `O=C1Cc2c([nH]c3ccc(Br)cc23)-c2ccccc2N1`, the Potency entry in test [1], in test [2] and in test [3] was “inactive” throughout. The Potency result in test [5] was “inactive and 398 nM (active)”.
For the compound `COc1ccc2c(c1)c(CC(=O)O)c(C)n2C(=O)c1ccccc1`, the Potency entry in test [1], in test [2] and in test [5] was “inactive” each time.
Consider `Cc1nc(N=Nc2cc(S(=O)(=O)O)c3cc([N+](=O)[O-])cc(S(=O)(=O)O)c3c2)c(COP(=O)(O)O)c(C=O)c1O`, for which the Potency entry in test [1], in test [6], in test [4], in test [3] and in test [5] was “inactive” throughout.
In the case of `N=C(N)SCCN`, the Potency entry in test [1] and in test [3] was “inactive” each time. Further, the Potency in test [4] is 3.16 µM (active).
In the case of `O=c1ccc2c(OCCCCc3ccccc3)c3ccoc3cc2o1`, in test [2], the Potency entry is “inactive”.
Regarding `O=c1[nH]c2cc(Cl)ccc2c(O)c1-c1ccc(Oc2ccccc2)cc1`, the Potency entry in test [1] and in test [3] was “inactive” in each case.
For the compound `Clc1nccc2c1ccc1ccccc12`, the Potency entry in test [2] and in test [3] was “inactive” in each case.
`O=C(O)/C=C/c1ccc(O)c(O)c1`: the Potency entry in test [2] and in test [3] was “inactive” in each case.
Regarding `CN(C)CCC(c1ccc(Br)cc1)c1ccccn1` (stereo unspecified), in test [4], the Potency entry was “inactive”.
In the case of `N[C@@H](CS(=O)O)C(=O)O`, the Potency entry in test [2] is “inactive”.
Turning to `c1ccc(C2CN3CCSC3=N2)cc1` (stereo unspecified), in test [4], the Potency entry is “inactive”.
Regarding `C[C@H](O)C(=O)C1=Nc2c(nc(N)[nH]c2=O)NC1`, the Potency result in test [1] and in test [3] was “inactive” each time.
Turning to `COc1ccccc1N1CCN(CCCNc2c(C)c(=O)n(C)c(=O)n2C)CC1`, in test [2], the Potency result was “inactive”.
In the case of `CN1CCN(c2nc3cc(C(F)(F)F)ccc3n3cccc23)CC1`, the Potency result in test [2] and in test [3] was “inactive” each time.
As to `CCSC(=N)N`, the Potency result in test [1] and in test [3] was “inactive” throughout. For the same compound, the Potency in test [5] is 3.98 µM (active).
